Reference: PubChem BioAssay (Tox21)
Records with an inconclusive call do not appear. Entries that show only a call come without a potency. A number with no mark means an inactive call. Active and inactive are the calls of the source. Calls come from the whole dose curve; as a rule, active = well fitted cell-killing curve with a large enough effect in the repeat runs; inconclusive = weak or mixed curves, or effect the other way; inactive = flat fitted curve, though single readings scatter.

What was measured:
[1] = cAMP Responsive Elements (CRE) small molecule antagonists, cell-based qHTS assay: qHTS cell viability counter screen (AID 2060913); note: nearly all actives have a fitted effect of over 40% in size
Summary of the method: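 CRE-bla HEK293T cells were seeded in assay medium with 10% dialyzed FBS, incubated 18 hrs at 37 C, then exposed to compounds plus 0.25 uM final NKH477 for 3 hrs. Viability was read by CellTiter-Glo luminescence after 30 min, in the same wells.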

[2] = cAMP Responsive Elements (CRE) small molecule agonists, cell-based qHTS assay: qHTS cell viability counter screen (AID 2060914);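 note: viability read after 3 h of compound exposure; nearly all actives have a fitted effect of over 50% in size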
Summary of the method: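 HEK 293T CRE-bla; DMEM + 10% dialyzed FBS, 25 mM HEPES; 18 h pre-incubation; compound 3 h, 37 °C/5% CO2; CellTiter-Glo added after reporter read; luminescence after 30 min RT.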

| SMILES | Potency [1] | Potency [2] | viability change, negative = cytotoxic [1] | activity change, negative = cytotoxicity [2] |
| --- | --- | --- | --- | --- |
| CC1(C)C(C=C(Cl)Cl)C1C(=O)OC(C#N)c1ccc(F)c(Oc2ccccc2)c1 (stereo not given) | inactive | inactive |  |  |
| O=Cc1ccc2c(c1)OCO2 | inactive | inactive |  |  |
| COc1cc(N)c(Cl)cc1C(=O)NC1CN2CCC1CC2 (stereo not given) | inactive | inactive |  |  |
| O=[N+]([O-])c1ccc(Oc2ccc(C(F)(F)F)cc2[N+](=O)[O-])cc1 | inactive | inactive |  |  |
| CC(C)(C)c1cc(O)ccc1O | inactive | inactive |  |  |
| [CH3][Hg][Cl] | inactive | inactive |  |  |
| OCc1ccco1 | inactive | inactive |  |  |
| CN1[C@@H]2CC[C@H]1CC(OC(=O)c1cc(Cl)cc(Cl)c1)C2 (stereo not given in full) | inactive | inactive |  |  |
| Cc1nc(N)nc(N)n1 | inactive | inactive |  |  |
| COC(=O)C(C)Oc1ccc(Oc2ccc(Cl)cc2Cl)cc1 (stereo not given) | inactive | inactive |  |  |
| CC[C@]1(O)CC[C@H]2[C@@H]3CCC4=CCCC[C@@H]4[C@H]3CC[C@@]21C | inactive | inactive |  |  |
| ClC1=C(Cl)[C@]2(Cl)[C@H]3[C@H]([C@@H]4C=C[C@H]3C4)[C@@]1(Cl)C2(Cl)Cl | inactive | inactive |  |  |
| CCN(C(C)=O)c1cccc(-c2ccnc3c(C#N)cnn23)c1 | inactive | inactive |  |  |
| Nc1ccc(Oc2ccc(N)cc2)cc1 | inactive | inactive |  |  |
| BrCC1CO1 (stereo not given) | inactive | inactive |  |  |
| CCC1(c2cccc(O)c2)CCCCN(C)C1 (stereo not given) | inactive | inactive |  |  |
| O=C(CBr)OCc1ccccc1 | inactive | inactive |  |  |
| ClC(Cl)(Cl)C(Cl)(Cl)Cl | inactive | inactive |  |  |
| Oc1ccc(Cl)cc1Cl | inactive | inactive |  |  |
| CC(C)(C)NC[C@H](O)c1ccc(O)cc1Cl | inactive | inactive |  |  |
| CCCOc1nn(C(=O)NS(=O)(=O)c2ccccc2C(=O)OC)c(=O)n1C | inactive | inactive |  |  |
| COc1cc(-c2ccc(N)c(OC)c2)ccc1N | inactive | inactive |  |  |
| O=[N+]([O-])c1ccccc1O | inactive | inactive |  |  |
| CCOC(=O)C(SP(=S)(OC)OC)c1ccccc1 (stereo not given) | inactive | inactive |  |  |

| SMILES | Potency [1] | Potency [2] | viability change, negative = cytotoxic [1] | activity change, negative = cytotoxicity [2] |
| --- | --- | --- | --- | --- |
| Cc1cc2c3c(c1)C(c1ccccc1)=N[C@@H](NC(=O)c1ccncc1)C(=O)N3CC2 | inactive | inactive |  |  |
| Nn1cnnc1 | inactive | inactive |  |  |
| CC[C@H]1C[C@H]2[C@@H]3CCC4=CC(=O)CC[C@@H]4[C@H]3CC[C@]2(C)[C@H]1O | inactive | inactive |  |  |
| ClCc1ccccc1 | inactive | inactive |  |  |
| CCCCCl | inactive | inactive |  |  |
| NNCCO | inactive | inactive |  |  |
| CCc1ccc(C(=O)NN(C(=O)c2cc(C)cc(C)c2)C(C)(C)C)cc1 | inactive | inactive |  |  |
| CC1(C)[C@H](C(=O)O[C@H](C#N)c2cccc(Oc3ccccc3)c2)[C@@H]1/C=C(\Cl)C(F)(F)F | inactive | inactive |  |  |
| CN(C)C1CSSSC1 | inactive | inactive |  |  |
| N#Cc1cc([N+](=O)[O-])ccc1N | inactive | inactive |  |  |
| CCOC(=O)N(C)N=O | inactive | inactive |  |  |
| Cc1ccc(OP(=O)(Oc2ccccc2)Oc2ccccc2)cc1 | inactive | inactive |  |  |
| O=c1ssc(Cl)c1Cl | inactive | inactive |  |  |
| CCNc1nc(NC(C)C)nc(OC)n1 | inactive | inactive |  |  |
| CC(C(O)c1ccccc1)N(C)C/C=C/c1ccccc1 (stereo not given) | inactive | inactive |  |  |
| O=C(Cl)C(Cl)Cl | inactive | inactive |  |  |
| CCOC(=O)c1ccccc1C(=O)OCC | inactive | inactive |  |  |
| NNc1ccccc1 | inactive | inactive |  |  |
| OCCN(CCO)CCO | inactive | inactive |  |  |
| CN(CCCC(=O)c1cccnc1)N=O | inactive | inactive |  |  |
| CS(=O)(=O)c1ccc(C(=O)C2C(=O)CCCC2=O)c(Cl)c1COCC(F)(F)F | inactive | inactive |  |  |
| Cc1c([N+](=O)[O-])cc2c(c1[N+](=O)[O-])C(C)(C)CC2(C)C | inactive | inactive |  |  |
| C=CC(=O)OCC(C)C | inactive | inactive |  |  |
| COc1ccc(C=O)cc1 | inactive | inactive |  |  |

| SMILES | Potency [1] | Potency [2] | viability change, negative = cytotoxic [1] | activity change, negative = cytotoxicity [2] |
| --- | --- | --- | --- | --- |
| CCCCN(CCCCO)N=O | inactive | inactive |  |  |
| O=C(CCl)CCl | inactive | inactive |  |  |
| CCc1ccccc1N | inactive | inactive |  |  |
| O=CC=O | inactive | inactive |  |  |
| CC1(C)CON(Cc2ccccc2Cl)C1=O | inactive | inactive |  |  |
| CC(C)N(C(=O)SC/C(Cl)=C/Cl)C(C)C | inactive | inactive |  |  |
| COc1ccc(-c2ccccc2)cc1NNC(=O)OC(C)C | inactive | inactive |  |  |
| NCC(CC(=O)O)c1ccc(Cl)cc1 (stereo not given) |  |  | -0.747% [at 0.349 µM] | -9.73% [at 0.349 µM] |
| C[N+](C)(C)C | inactive | inactive |  |  |
| CCCN(CC)CC1COC2(CCC(C(C)(C)C)CC2)O1 (stereo not given) | inactive | inactive |  |  |
| Nc1ccc2c(c1)Cc1ccccc1-2 | inactive | inactive |  |  |
| S=C=NCc1ccccc1 | inactive | inactive |  |  |
| O=[N+]([O-])c1ccc(Nc2ccccc2)cc1 | inactive | inactive |  |  |
| CC[n+]1ccccc1 | inactive | inactive |  |  |
| CSC1=N[C@@](C)(c2ccccc2)C(=O)N1Nc1ccccc1 | inactive | inactive |  |  |
| CCOS(C)(=O)=O | inactive | inactive |  |  |
| CCCC(=O)Cl | inactive | inactive |  |  |
| CCCCOC(=O)CCC(=O)OCCCC | inactive | inactive |  |  |
| CNC(=O)O/N=C(\C)SC | inactive | inactive |  |  |
| Cc1ncc(CNC(=O)N(CCCl)N=O)c(N)n1 | inactive | inactive |  |  |
| COc1ccc(CN2CCNCC2)c(OC)c1OC | inactive | inactive |  |  |
| C[C@]12CC[C@H](O)CC1=CC[C@@H]1[C@@H]2CC[C@]2(C)C(=O)CC[C@@H]12 | inactive | inactive |  |  |
| CCC(C)c1cc([N+](=O)[O-])cc([N+](=O)[O-])c1OC(=O)C=C(C)C (stereo not given) | inactive | inactive |  |  |
| CC(C)c1ccc(NC(=O)N(C)C)cc1 | inactive | inactive |  |  |

| SMILES | Potency [1] | Potency [2] | viability change, negative = cytotoxic [1] | activity change, negative = cytotoxicity [2] |
| --- | --- | --- | --- | --- |
| CCCCCC[n+]1ccccc1 | inactive | inactive |  |  |
| ClC1=C(Cl)[C@]2(Cl)[C@@H]3[C@@H](Cl)[C@H](Cl)C[C@@H]3[C@@]1(Cl)C2(Cl)Cl | inactive | inactive |  |  |
| COc1ccc(O)c(C(C)(C)C)c1 | inactive | inactive |  |  |
| c1ccc(Nc2ccc(Nc3ccccc3)cc2)cc1 | inactive | inactive |  |  |
| O=C(O)CC(O)(CC(=O)O)C(=O)O | inactive | inactive |  |  |
| CC(Cl)(Cl)C(=O)O | inactive | inactive |  |  |
| CCC1(CC)C(=O)C=CNC1=O | inactive | inactive |  |  |
| NC(=O)CI | inactive | inactive |  |  |
| COc1ccc2[nH]cc(CCN(C(C)C)C(C)C)c2c1 | inactive | inactive |  |  |
| Clc1ccc(C(Cl)(Cl)Cl)cc1Cl | inactive | inactive |  |  |
| CCOP(=S)(OCC)SCn1c(=O)oc2cc(Cl)ccc21 | inactive | inactive |  |  |
| c1ccc2c(c1)OCC(C1=NCCN1)O2 (stereo not given) | inactive | inactive |  |  |
| CC(C)(c1ccccc1)c1ccc(O)cc1 | inactive | inactive |  |  |
| II | inactive | inactive |  |  |
| [O-][Cl+3]([O-])([O-])O | inactive | inactive |  |  |
| CN(C)c1ccccc1 | inactive | inactive |  |  |
| CC(=O)/C=C/c1ccc2c(c1)OCO2 | inactive | inactive |  |  |
| O=C/C=C/c1ccco1 | inactive | inactive |  |  |
| CCCCc1ccccc1 | inactive | inactive |  |  |
| O=C(O)C(O)C(O)C(=O)O (stereo not given) | inactive | inactive |  |  |
| COC(=O)c1cc(Oc2ccc(Cl)cc2Cl)ccc1[N+](=O)[O-] | inactive | inactive |  |  |
| SCc1ccccc1 | inactive | inactive |  |  |
| CC(C)C1(C)N=C(c2ncccc2C(=O)O)NC1=O (stereo not given) | inactive | inactive |  |  |
| N#CC(O)c1ccccc1 (stereo not given) | inactive | inactive |  |  |

| SMILES | Potency [1] | Potency [2] | viability change, negative = cytotoxic [1] | activity change, negative = cytotoxicity [2] |
| --- | --- | --- | --- | --- |
| Clc1nc(Cl)nc(Nc2ccccc2Cl)n1 | inactive | inactive |  |  |
| CC(C)(N)Cc1ccccc1Cl | inactive | inactive |  |  |
| CC(Br)C(=O)O (stereo not given) | inactive | inactive |  |  |
| CCOP(=S)(OCC)Oc1cc(-c2ccccc2)on1 | inactive | inactive |  |  |
| CC(Cl)Cl | inactive | inactive |  |  |
| COc1cc(OC)nc(Oc2cccc(Oc3nc(OC)cc(OC)n3)c2C(=O)O)n1 | inactive | inactive |  |  |
| CC(C)(C)N(NC(=O)c1ccc(Cl)cc1)C(=O)c1ccccc1 | inactive | inactive |  |  |
| CNC(=O)Oc1cccc2c1OC(C)(C)O2 | inactive | inactive |  |  |
| COCC(C)N(C(=O)CCl)c1c(C)csc1C (stereo not given) | inactive | inactive |  |  |
| CN(C)C(=O)Cl | inactive | inactive |  |  |
| CCn1cc[n+](C)c1 (tested in a mixture with another compound) | inactive | inactive |  |  |
| CCCCN(CC)C(=O)SCCC | inactive | inactive |  |  |
| CCOP(=S)(Oc1ccc([N+](=O)[O-])cc1)c1ccccc1 (stereo not given) | inactive | inactive |  |  |
| CN(C)NC(=O)CCC(=O)O | inactive | inactive |  |  |
| COc1ccc(C=O)cc1O | inactive | inactive |  |  |
| OCC(Cl)CCl (stereo not given) | inactive | inactive |  |  |
| O=C(Cl)c1ccc(Cl)cc1 | inactive | inactive |  |  |
| CCNc1nc(Cl)nc(NC(C)C)n1 | inactive | inactive |  |  |
| CCCCCc1cc(O)cc(O)c1 | inactive | inactive |  |  |
| Nc1ccc(Br)cc1 | inactive | inactive |  |  |
| CC(Cl)(Cl)[N+](=O)[O-] | inactive | inactive |  |  |
| Oc1cccc(Cl)c1Cl | inactive | inactive |  |  |
| CC(C)C(Br)C(=O)NC(N)=O (stereo not given) | inactive | inactive |  |  |
| O=[N+]([O-])c1cccc2cccc([N+](=O)[O-])c12 | inactive | inactive |  |  |
